# Measurements taken from PubChem BioAssay AID1159580 (chemical genetic matrix, 2015).
# Among all 5,500 compounds or so, about 2,000 (36%) were called active. Inconclusive results (about 18%) are left out. The list shows a part of the results. A number with no mark means an inactive call. Cut-off read from the data, not from the text of the source: active = normalized growth mostly below about 0.91 (no sharp cut-off); inconclusive = no clear call, values can overlap the other calls; inactive = mostly above about 0.92.
# Assay: chemical genetic growth profiling, strain panel (AID 1159580);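 note: tested at 20 µM; growth read once vehicle control cultures reached saturation at 30 °C; 1 = growth at the plate median or of vehicle wells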
# Details: growth OD
compound,measurement,setting,value
COP(=S)(OC)Oc1ccc([N+](=O)[O-])cc1,normalized growth,"S. cerevisiae deletion strains, locus YJR075W, strain HOC1, stronger effect = lower value",0.993
same,normalized growth,"S. cerevisiae deletion strains, locus YKL009W, strain mrt4, stronger effect = lower value",0.962
same,normalized growth,"S. cerevisiae deletion strains, locus YKL068W, stronger effect = lower value",0.987
same,normalized growth,"S. cerevisiae deletion strains, locus YKL085W, strain MDH1 (second series), stronger effect = lower value",0.978
same,normalized growth,"S. cerevisiae deletion strains, locus YKL085W, strain MDH1, stronger effect = lower value",0.978
same,normalized growth,"S. cerevisiae deletion strains, locus YKL160W, strain elf1, stronger effect = lower value",0.993
same,normalized growth,"S. cerevisiae deletion strains, locus YKL190W, strain CNB1, stronger effect = lower value",0.975
same,normalized growth,"S. cerevisiae deletion strains, locus YKR001C, strain vps1, stronger effect = lower value",0.982
same,normalized growth,"S. cerevisiae deletion strains, locus YKR026C, strain gcn3, stronger effect = lower value",0.995
same,normalized growth,"S. cerevisiae deletion strains, locus YKR091W, strain srl3, stronger effect = lower value",0.992
same,normalized growth,"S. cerevisiae deletion strains, locus YLL001W, strain dnm1, stronger effect = lower value",0.995
same,normalized growth,"S. cerevisiae deletion strains, locus YLL026W, stronger effect = lower value",0.993
same,normalized growth,"S. cerevisiae deletion strains, locus YLL041C, strain sdh2, stronger effect = lower value",1
same,normalized growth,"S. cerevisiae deletion strains, locus YLR027C, strain aat2, stronger effect = lower value",0.998
same,normalized growth,"S. cerevisiae deletion strains, locus YLR039C, strain RIC1, stronger effect = lower value",0.877
same,normalized growth,"S. cerevisiae deletion strains, locus YLR058C, strain SHM2, stronger effect = lower value",0.975
same,normalized growth,"S. cerevisiae deletion strains, locus YLR102C, strain apc9, stronger effect = lower value",0.974
same,normalized growth,"S. cerevisiae deletion strains, locus YLR113W, strain HOG1, stronger effect = lower value",0.916
same,normalized growth,"S. cerevisiae deletion strains, locus YLR221C, strain rsa3, stronger effect = lower value",0.974
same,normalized growth,"S. cerevisiae deletion strains, locus YLR258W, strain gsy2, stronger effect = lower value",0.99
same,normalized growth,"S. cerevisiae deletion strains, locus YLR262C, strain YPT6 (second series), stronger effect = lower value",0.927
same,normalized growth,"S. cerevisiae deletion strains, locus YLR262C, strain YPT6, stronger effect = lower value",0.915
same,normalized growth,"S. cerevisiae deletion strains, locus YLR268W, strain sec22, stronger effect = lower value",0.993
same,normalized growth,"S. cerevisiae deletion strains, locus YLR320W, strain mms22, stronger effect = lower value",0.944
same,normalized growth,"S. cerevisiae deletion strains, locus YLR330W, strain CHS5, stronger effect = lower value",0.989
same,normalized growth,"S. cerevisiae deletion strains, locus YLR342W, strain FKS1 (second series), stronger effect = lower value",0.998
same,normalized growth,"S. cerevisiae deletion strains, locus YLR342W, strain FKS1, stronger effect = lower value",0.981
same,normalized growth,"S. cerevisiae deletion strains, locus YLR357W, strain rsc2, stronger effect = lower value",1
same,normalized growth,"S. cerevisiae deletion strains, locus YLR370C, strain arc18, stronger effect = lower value",0.991
same,normalized growth,"S. cerevisiae deletion strains, locus YLR371W, strain rom2, stronger effect = lower value",0.975
same,normalized growth,"S. cerevisiae deletion strains, locus YLR384C, strain iki3, stronger effect = lower value",0.971
same,normalized growth,"S. cerevisiae deletion strains, locus YLR418C, strain cdc73, stronger effect = lower value",0.991
same,normalized growth,"S. cerevisiae deletion strains, locus YML016C, strain PPZ1, stronger effect = lower value",0.951
same,normalized growth,"S. cerevisiae deletion strains, locus YML032C, strain rad52, stronger effect = lower value",0.981
same,normalized growth,"S. cerevisiae deletion strains, locus YML120C, strain ndi1, stronger effect = lower value",1
same,normalized growth,"S. cerevisiae deletion strains, locus YML124C, strain tub3, stronger effect = lower value",0.99
same,normalized growth,"S. cerevisiae deletion strains, locus YMR058W, strain fet3, stronger effect = lower value",1
same,normalized growth,"S. cerevisiae deletion strains, locus YMR078C, strain ctf18, stronger effect = lower value",0.974
same,normalized growth,"S. cerevisiae deletion strains, locus YMR125W, strain sto1, stronger effect = lower value",0.995
same,normalized growth,"S. cerevisiae deletion strains, locus YMR129W, stronger effect = lower value",0.991
same,normalized growth,"S. cerevisiae deletion strains, locus YMR205C, strain PFK2, stronger effect = lower value",0.97
same,normalized growth,"S. cerevisiae deletion strains, locus YMR223W, strain ubp8, stronger effect = lower value",0.99
same,normalized growth,"S. cerevisiae deletion strains, locus YMR231W, strain pep5, stronger effect = lower value",0.978
same,normalized growth,"S. cerevisiae deletion strains, locus YMR263W, strain SAP30, stronger effect = lower value",0.985
same,normalized growth,"S. cerevisiae deletion strains, locus YMR307W, strain GAS1, stronger effect = lower value",1.03
same,normalized growth,"S. cerevisiae deletion strains, locus YNL067W, strain RPL9B, stronger effect = lower value",0.984
same,normalized growth,"S. cerevisiae deletion strains, locus YNL071W, strain lat1, stronger effect = lower value",0.934
same,normalized growth,"S. cerevisiae deletion strains, locus YNL128W, strain TEP1, stronger effect = lower value",0.96
same,normalized growth,"S. cerevisiae deletion strains, locus YNL153C, strain GIM3, stronger effect = lower value",0.998
same,normalized growth,"S. cerevisiae deletion strains, locus YNL183C, strain NPR1, stronger effect = lower value",0.954
same,normalized growth,"S. cerevisiae deletion strains, locus YNL209W, strain ssb2, stronger effect = lower value",0.993
same,normalized growth,"S. cerevisiae deletion strains, locus YNL233W, strain BNI4, stronger effect = lower value",0.977
same,normalized growth,"S. cerevisiae deletion strains, locus YNL248C, strain rpa49, stronger effect = lower value",0.983
same,normalized growth,"S. cerevisiae deletion strains, locus YNL250W, strain rad50, stronger effect = lower value",0.981
same,normalized growth,"S. cerevisiae deletion strains, locus YNL271C, strain bni1, stronger effect = lower value",0.98
same,normalized growth,"S. cerevisiae deletion strains, locus YNL298W, strain CLA4, stronger effect = lower value",0.977
same,normalized growth,"S. cerevisiae deletion strains, locus YNL307C, strain MCK1, stronger effect = lower value",0.984
same,normalized growth,"S. cerevisiae deletion strains, locus YNL322C, strain KRE1 (second series), stronger effect = lower value",0.99
same,normalized growth,"S. cerevisiae deletion strains, locus YNL322C, strain KRE1, stronger effect = lower value",0.986
same,normalized growth,"S. cerevisiae deletion strains, locus YNR049C, strain mso1, stronger effect = lower value",1.01
same,normalized growth,"S. cerevisiae deletion strains, locus YNR052C, strain pop2, stronger effect = lower value",0.984
same,normalized growth,"S. cerevisiae deletion strains, locus YOL006C, strain TOP1, stronger effect = lower value",0.885
same,normalized growth,"S. cerevisiae deletion strains, locus YOL012C, strain htz1",1.15
same,normalized growth,"S. cerevisiae deletion strains, locus YOL147C, strain pex11, stronger effect = lower value",0.994
same,normalized growth,"S. cerevisiae deletion strains, locus YOR001W, strain rrp6, stronger effect = lower value",1
same,normalized growth,"S. cerevisiae deletion strains, locus YOR061W, strain CKA2, stronger effect = lower value",0.964
same,normalized growth,"S. cerevisiae deletion strains, locus YOR069W, strain VPS5, stronger effect = lower value",0.994
same,normalized growth,"S. cerevisiae deletion strains, locus YOR070C, strain gyp1, stronger effect = lower value",1
same,normalized growth,"S. cerevisiae deletion strains, locus YOR080W, strain dia2, stronger effect = lower value",0.984
same,normalized growth,"S. cerevisiae deletion strains, locus YOR083W, strain WHI5, stronger effect = lower value",0.987
same,normalized growth,"S. cerevisiae deletion strains, locus YOR106W, strain vam3, stronger effect = lower value",0.947
same,normalized growth,"S. cerevisiae deletion strains, locus YOR136W, strain idh2, stronger effect = lower value",0.997
same,normalized growth,"S. cerevisiae deletion strains, locus YOR144C, strain elg1, stronger effect = lower value",0.987
same,normalized growth,"S. cerevisiae deletion strains, locus YOR184W, strain ser1, stronger effect = lower value",0.984
same,normalized growth,"S. cerevisiae deletion strains, locus YOR231W, strain MKK1, stronger effect = lower value",1
same,normalized growth,"S. cerevisiae deletion strains, locus YOR265W, strain rbl2, stronger effect = lower value",1.01
same,normalized growth,"S. cerevisiae deletion strains, locus YOR270C, strain vph1, stronger effect = lower value",0.658 (active)
same,normalized growth,"S. cerevisiae deletion strains, locus YOR290C, strain snf2, stronger effect = lower value",0.997
same,normalized growth,"S. cerevisiae deletion strains, locus YOR316C, strain cot1, stronger effect = lower value",0.967
same,normalized growth,"S. cerevisiae deletion strains, locus YPL051W, strain arl3, stronger effect = lower value",1.01
same,normalized growth,"S. cerevisiae deletion strains, locus YPL055C, strain LGE1, stronger effect = lower value",0.964
same,normalized growth,"S. cerevisiae deletion strains, locus YPL078C, strain atp4, stronger effect = lower value",0.999
same,normalized growth,"S. cerevisiae deletion strains, locus YPL106C, strain sse1, stronger effect = lower value",0.984
same,normalized growth,"S. cerevisiae deletion strains, locus YPL240C, strain hsp82, stronger effect = lower value",0.999
same,normalized growth,"S. cerevisiae deletion strains, locus YPL241C, strain CIN2, stronger effect = lower value",0.985
same,normalized growth,"S. cerevisiae deletion strains, locus YPL256C, strain CLN2, stronger effect = lower value",1.01
same,normalized growth,"S. cerevisiae deletion strains, locus YPR119W, strain clb2, stronger effect = lower value",0.983
same,normalized growth,"S. cerevisiae deletion strains, locus YPR141C, strain kar3, stronger effect = lower value",0.951
same,normalized growth,"S. cerevisiae deletion strains, locus YPR163C, strain tif3, stronger effect = lower value",0.99
same,normalized growth,"S. cerevisiae deletion strains, locus YPR167C, strain met16, stronger effect = lower value",0.984
same,normalized growth,"S. cerevisiae deletion strains, strain wtn01, stronger effect = lower value",0.977
same,normalized growth,"S. cerevisiae strains, strain wild type, stronger effect = lower value",0.985
